# The entries come from a sample that favours hits as a whole.
# PI4K2A block: inhibitors of human PI4K2A | Q9BTU6 | purified PI4K2A, ADP-Glo luminescence, 1 h; stronger effect = lower value | activity change, negative = inhibition, % at 76.9 µM | 420,000 compounds, 0.13% hits | AID 1346378; in the data active means activity change below about -50%; inconclusive means mostly about -30% to -49%;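 further: -100% = wells without enzyme as full effect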
# Target sequence (Q9BTU6 whole entry, looked up): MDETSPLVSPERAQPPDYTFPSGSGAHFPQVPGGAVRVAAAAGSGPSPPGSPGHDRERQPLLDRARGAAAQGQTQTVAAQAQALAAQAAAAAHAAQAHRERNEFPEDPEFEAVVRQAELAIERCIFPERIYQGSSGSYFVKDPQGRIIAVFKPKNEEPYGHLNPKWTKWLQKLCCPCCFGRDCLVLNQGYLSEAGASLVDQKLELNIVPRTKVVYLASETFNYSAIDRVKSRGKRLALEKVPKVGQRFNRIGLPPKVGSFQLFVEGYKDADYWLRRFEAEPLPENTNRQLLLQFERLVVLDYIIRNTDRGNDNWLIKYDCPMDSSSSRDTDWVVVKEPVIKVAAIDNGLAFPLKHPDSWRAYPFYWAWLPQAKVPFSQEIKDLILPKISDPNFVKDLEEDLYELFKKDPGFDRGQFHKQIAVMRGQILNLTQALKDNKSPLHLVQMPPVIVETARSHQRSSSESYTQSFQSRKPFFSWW
#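 In this quantitative HTS, ADP production by PI4K2A was quantified luminescently after 1 h at ambient temperature; 100 microM adenosine served as plate-quality control.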
# PI5P4K alpha inh: inhibitors of human PI5P4K alpha; P48426; 330,000 compounds, 1.2% hits; PI5P4Kalpha enzyme, ADP-Glo luminescence, 60 min; stronger effect = lower value; max response, %; active means max response of -50% or lower; inconclusive means between -30% and -50%; inactive means -30% or higher; further: value at the top dose of about 77 µM; on the % scale 0 is the no-effect control and ±100 the full control effect
#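 Reactions run in 0.038 M HEPES pH 7.4, 0.28 mM EGTA, 0.1% CHAPS and 5% DMSO, with PI5P4Kalpha, substrate, compound and 5 microM ATP final, one hour at room temperature. Readout is ADP-Glo luminescence.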
# Tb PFK inh-1: T. brucei PFK enzyme inhibition. O15648. T. brucei PFK, ADP-Glo luminescence. Potency, µM (series often up to 57.5 µM), for inactives: at the highest dose activity, negative = inhibition, usual class: inhibitors. 330,000 compounds, 0.17% hits. AID 485367;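 further: potency means the concentration at half of the fitted maximal effect; 0% = uninhibited 1x PFK enzyme wells and -100% = no-enzyme wells; nearly all actives have a fitted effect of over 60% in size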
#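 Luminescent ADP detection (ADP-Glo, two-step: ATP depletion then ADP-to-ATP conversion for luciferase) reported PFK activity after 45 min room-temperature reaction of 1.25 nM enzyme with 0.5 mM F6P and 0.1 mM ATP at pH 8.0.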
# Pin1 inh: blocks the human prolyl isomerase Pin1; Pin1 FP peptide displacement, HiFluor488, 10 min; Potency, µM (highest dose often 115 µM), for inactives: top-dose activity, negative = inhibition, usual class: inhibitors; 390,000 compounds, 0.009% hits; AID 504891; active means well fitted inhibition curve with a large enough effect in the polarisation, with a control signal flat, not every such curve was filed as active; inconclusive means small, poorly fitted or top-dose-only effect, or effect the other way, or a change in a side signal; inactive means no such curve, though single readings can be large or run the other way; the % refers to the polarisation; further: potency means the concentration at half of the fitted maximal effect; on the % scale 0 is the no-effect control and ±100 the full control effect
# PGK inhibitor: blocks T. brucei phosphoglycerate kinase. P07378. PGK/GAPDH coupled, Kinase-Glo luminescence, 60 min. Potency, µM (top dose mostly 57.5 µM), inactives show top-dose activity change, negative = inhibition, most hits filed as inhibitors. 380,000 compounds, 0.043% hits. AID 602233; further: potency means the concentration at half of the fitted maximal effect; on the % scale 0 is the no-effect control and ±100 the full control effect; nearly all actives have a fitted effect of over 60% in size
#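 Luminescent ATP detection (Kinase-Glo Plus) follows a 60-minute room-temperature incubation, with wells lacking PGK as controls. Buffer: 100 mM TEA (pH 7.6), 5 mM MgCl2, 0.01% Tween-20. Coupling enzyme GAPDH (100 nM final) supplies unstable 1,3-BPG in-well.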
# TbPFK ATP: inhibits T. brucei PFK measured by ATP depletion; shares compounds with Tb PFK inh-1; Tb PFK enzyme, ATP depletion, Kinase-Glo Plus luminescence; Potency, µM (highest dose often 57.5 µM), without a hit: top-dose inhibition; 1,100 compounds, 47% hits; AID 504636; calls by dose curve; further: potency means the concentration at half of the fitted maximal effect; nearly all actives have a fitted effect of over 60% in size
# Tb PFK inh-2: T. brucei PFK enzyme inhibition, hit validation | Potency, µM (series often up to 57.5 µM), inactives show at the highest dose activity change, negative = inhibition, actives largely listed as inhibitors | purified T. brucei PFK, ADP-Glo luminescence, 45 min | shares compounds with Tb PFK inh-1 | AID 504637 | 1,100 compounds, 41% hits;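 further: potency means the concentration at half of the fitted maximal effect; plate controls were full PFK enzyme control for no effect and no enzyme control for full effect; nearly all actives have a fitted effect of over 60% in size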
# * marks the source's active call; other numbers are inactive results; i = inactive; ? = inconclusive; / = no result shown. Unless noted, the call rests on the fitted dose curve; in most records, active means well fitted curve in the direction sought with a large enough effect; inconclusive means small, poorly fitted or top-dose-only effect, or another doubt; inactive means no such curve, though single readings can be large; an effect the other way counts as inactive or inconclusive.
SMILES,PI4K2A block,PI5P4K alpha inh,Tb PFK inh-1,Pin1 inh,PGK inhibitor,others
Cc1ccc(C)c(CN2C(=O)c3ccccc3Sc3ccc(C(=O)N4CCC5(CC4)OCCO5)cc32)c1,4,/,/,0%,9%,
CN1CC[C@]23c4c5ccc(O)c4O[C@H]2[C@@H](O)CC[C@H]3[C@H]1C5,i,/,/,/,/,
O=C(C1CCCN(S(=O)(=O)c2cccc3nsnc23)C1)N1CCN(c2cccc(Cl)c2)CC1 (stereo not drawn),-2,/,/,?,-3%,
COc1cc(/C=C/c2sc3ccccc3[n+]2CCCS(=O)(=O)[O-])ccc1O,?,-26,12µM*,?,?,TbPFK ATP=-25%;Tb PFK inh-2=?
CC(=O)c1c(C)nc(-c2ccc(Cl)cc2)nc1N,-1,0,?,1%,1%,TbPFK ATP=?;Tb PFK inh-2=?
Cc1cc(N2CCOCC2)nc2ccc(NC(=O)CCC(=O)N3CCC4(CC3)OCCO4)cc12,4,-9,-1%,-1%,-4%,
O=Cc1cn(Cc2ccc([N+](=O)[O-])cc2)c2ccccc12,-1,-2,17µM*,14%,-9%,TbPFK ATP=?;Tb PFK inh-2=?
C/C(=N\NC(=O)C(C)Nc1cccc(Cl)c1)c1ccc([N+](=O)[O-])cc1 (stereo not drawn),-1,11,?,1%,-9%,TbPFK ATP=?;Tb PFK inh-2=?
Nc1c(C(=O)Nc2ccc(Br)cc2F)sc2nc3c(cc12)N1CCC3CC1,0,/,/,0%,i,
O=C(O)c1ccccc1NC(=O)N1C[C@H]2C[C@@H](C1)c1cccc(=O)n1C2,-4,-2,0%,-2%,6%,
O=C(c1cccn(Cc2cccc(Cl)c2)c1=O)N1CCOCC1,-1,/,24µM*,6%,-6%,TbPFK ATP=21µM*;Tb PFK inh-2=24µM*
CN1CCc2nc3sc(C(=O)NC4CC4)c(N)c3cc2C1,-1,4,8%,-11%,7%,
Nc1c(C(=O)NC2CC2)sc2nc3c(c(-c4ccco4)c12)CC/C3=C/c1ccco1,-74*,-96*,6.7µM*,/,?,TbPFK ATP=?;Tb PFK inh-2=?
O=C(CBr)Nc1ccc(Cl)cc1C(=O)c1ccccc1F,-2,/,/,/,/,
O=C(O)Cn1cc(/C=C2\C(=O)NC(=O)N(Cc3ccco3)C2=O)c2ccccc21,?,?,?,32%,?,
Cc1cc[n+](-c2[nH]c(=O)sc2/C=N/N=C(\[O-])c2ccncc2)cc1,-10,-7,19µM*,?,-6%,TbPFK ATP=?;Tb PFK inh-2=-21%
NC(=O)N/N=C1\c2ccccc2-c2c(C(N)=O)cccc21,109,-2,?,-3%,-8%,TbPFK ATP=11%;Tb PFK inh-2=-4%
Cc1c(CCNS(=O)(=O)c2ccccc2)sc2nc(-c3ccc(Cl)cc3)nn12,3,/,/,?,i,
N#Cc1sc(NCc2ccccc2)nc1Cl,5,0,19µM*,-6%,i,TbPFK ATP=11µM*;Tb PFK inh-2=27µM*
Cc1cc(=O)[nH]c(Nc2ccc(Cl)cc2)n1,3,-7,21µM*,-6%,-8%,TbPFK ATP=8.5µM*;Tb PFK inh-2=19µM*
O=C(COC(=O)Cc1ccc(F)cc1)Nc1ccc2[nH]c(=O)[nH]c2c1,2,-12,?,9%,i,TbPFK ATP=?;Tb PFK inh-2=?
CC(=O)Nc1ccc(CC(=O)N2CCN(Cc3ccccc3)CC2)cc1,-6,-5,0%,4%,i,
CC(C)OC(=O)c1cc(C(=O)c2cc(Cl)ccc2O)coc1=N,4,-14,-8%,25%,-6%,
CNC(C)Cc1ccccc1OC (stereo not drawn),-1,/,/,/,/,
O=c1c2ccccc2sn1-c1nccs1,3,-81*,8.5µM*,3%,-5%,TbPFK ATP=?;Tb PFK inh-2=?
O=C(NC1CCCC1)c1ccc(CSc2nc3ccncc3n2Cc2ccc(F)cc2)cc1,1,7,?,10%,-4%,TbPFK ATP=?;Tb PFK inh-2=27µM*

# From PubChem BioAssay
